aSyn yeast inh = inhibitors of alpha-synuclein toxicity in yeast; Potency, µM (top dose mostly 46.1 µM), for the others: at the top dose growth rescue (activation), usual class: activators; Yeast expressing alpha-synuclein, growth rescue, BacTiter-Glo, 24 h; hit rate 0.14% among 370,000; further: potency means the concentration at half of the fitted maximal effect; % of control where 0% means no effect; nearly all actives have a fitted effect of over 65% in size
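Rescue of yeast growth: cells expressing toxic alpha-synuclein, induced in galactose at OD600 0.02, incubated with compound 24 h at 30 C. ATP luminescence quantified growth; inhibitors of toxicity appear as activators.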
Akt phos inh = inhibitors of Akt phosphorylation | Neuro2A IGF-stimulated pAkt S473 HTRF, 20 min; stronger effect = lower value | activity change, % for hits at 50 µM | hit rate 0.32% among 360,000; in the data active means activity change below about -80%; inconclusive means mostly about -51% to -80%; further: on the % scale 0 is the no-effect control and ±100 the full control effect
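Neuro2A cells in DMEM with 0.5% FBS, overnight at 37 deg C, given compound at single 50 µM final, then IGF (6 nM final) for 20 min at 37 deg C. Lysed; phospho-Akt Ser473 by HTRF after 24 h, 665/615 ratio.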
Abeta rescue = restores growth of yeast expressing A-beta42 peptide | yeast expressing A-beta42, growth rescue, OD600, 48 h; response scale: 0% DMSO, 100% iron-clioquinol control | Potency, µM (highest dose often 46.1 µM), most hits filed as activators | hit rate 0.063% among 410,000 | AID 1347071; further: potency means the concentration at half of the fitted maximal effect; nearly all actives have a fitted effect of over 55% in size
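Yeast growth medium received pinned compounds, then yeast cells expressing toxic A-beta were added; plates incubated at 30 C for 48 hr. Growth read as absorbance at 600 nm, normalized to DMSO and equimolar FeCl3 plus clioquinol controls.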
FUS suppressor = FUS proteinopathy suppression in yeast; S. cerevisiae FUS-expressing, growth rescue, OD600, 24 h; Potency, µM (titrated, usually from 76.6 µM), actives largely listed as activators; hit rate 0.24% among 390,000; AID 1347120;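 further: potency means the concentration at half of the fitted maximal effect; plate controls were DMSO vehicle for no effect and reference control for full effect; nearly all actives have a fitted effect of over 55% in size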
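Galactose (2%) drives FUS expression in yeast precultured in raffinose; seeding density OD 0.005. Test compounds incubated 24hr at 30C and 99% humidity before absorbance at 600 nm was measured.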
TDP-43 yeast inh = TDP-43 toxicity inhibition in yeast. Potency, µM (series often up to 46.1 µM), for inactives: at the highest dose growth rescue (activation), hits mostly activators. hit rate 1.8% among 410,000. TDP-43 expressing yeast growth rescue, BacTiter-Glo, 24 h. AID 652104; further: potency means the concentration at half of the fitted maximal effect; % of control where 0% means no effect; nearly all actives have a fitted effect of over 50% in size
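Galactose-induced TDP-43 yeast, OD600=0.02, compound pinned; 24 hr, 30 deg C; BacTiter-Glo luminescence for growth. Inhibitors of TDP-43 toxicity read as activators.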
* = called active by the depositor; i = inactive; ? = inconclusive; / = not tested or not shown; [ ] = another dose, or the depositor's remark. An excerpt weighted towards active compounds, which were near 2.3% of everything screened. Unless noted, the call rests on the fitted dose curve; in most records, active means well fitted curve in the direction sought with a large enough effect; inconclusive means small, poorly fitted or top-dose-only effect, or another doubt; inactive means no such curve, though single readings can be large; an effect the other way counts as inactive or inconclusive.

SMILES	aSyn yeast inh	Akt phos inh	Abeta rescue	FUS suppressor	TDP-43 yeast inh
CCCCNC(=O)C[C@@H]1C[C@@]2(C(=O)OC)CCCCC=C2N(CCc2ccc(OC)c(OC)c2)C1=O	-2.5%	i	i	i	-11.8%
CCOc1ccc(-c2oc3cc(Cl)ccc3c(=O)c2O)cc1OC	-6.0%	/	i	i	-3.2%
Cc1ccc2nc(-c3ccccc3Cl)cc(C(=O)Nc3cc(C)on3)c2c1	8.6%	i	i	i	17.8µM*
O=c1c2sc(-c3ccccc3)cc2nc2n1CCCCC2	9.1%	i	i	i	11.2µM*
Clc1cccc(CSc2nnc(-c3ccccn3)n2Cc2ccco2)c1	7.7%	i	i	?	20µM*
COc1ccc(C(C)(O)c2nc(-c3ccccc3)cs2)cc1 (centres undefined)	?	i	?	i	8.91µM*
Cn1c(=NN=Cc2ccccc2OCCO)sc2ccccc21	5.3%	i	i	i	12.6µM*
CCC(=O)N1CCc2cc(Br)cc(S(=O)(=O)N3CCCC(C(=O)Nc4ccc(C)c(F)c4)C3)c21 (centres undefined)	/	/	i	i	-11.7%
CC(C)(C)OC(=O)N1CCC(c2c(C(=O)NCCN3CCOCC3)cnn2-c2cccc(Cl)c2)CC1	/	/	i	i	10.7%
COc1ccc(CNC(=O)c2ccc(Sc3ccc(Cl)cc3)c(NC(C)=O)c2)c(OC)c1	/	/	i	i	22.4µM*
CCCSc1ncc(Cl)c(C(=O)Nc2c(C(=O)Nc3ccc(C)cc3)oc3ccccc23)n1	/	/	i	i	?
CCC1CN(C(=O)Nc2ccc(Br)cc2F)c2ccccc2S1 (centres undefined)	/	/	i	i	-15.1%
COc1ccc(-c2cc(C(=O)N3CCN(c4ccccn4)CC3)c3ccccc3n2)cc1	-5.1%	i	i	i	-13.4%
CCOC(=O)CSc1nc2sc(C)c(C)c2c(=O)n1C	0.0%	i	i	i	11.2µM*
COc1ccccc1/C=N/NC(=O)c1cccc(OC(F)(F)C(F)F)c1	-14.6%	i	i	/	-0.6%
COc1ccc(-n2c(=O)c3ccccc3n(CC(=O)NC3CCCC3)c2=O)cc1	-3.3%	-105.2%*	i	i	1.4%
Cc1cccc(-n2ncc3c(NC4CCCCC4)ncnc32)c1	-16.2%	i	i	i	53.5%
CCn1nc(C)c2c(-c3ccccc3)cc(=O)n(C(C)C(=O)NCc3ccc(C)cc3)c21 (centres undefined)	/	/	i	?	5.1%
COc1cccc(N/C(SCc2ccccc2C)=C(/C#N)C(=O)NCc2cccs2)c1	3.5%	i	i	/	7.9%
Cc1cccc(N2CCN(C(=O)CN3C(=O)CSc4c3c(C)nn4-c3ccccc3)CC2)c1C	/	/	i	i	19.7%
CCOc1cccc(NC(=O)C2CC(=O)N(C)C(=Nc3ccc(OC)cc3)S2)c1 (centres undefined)	4.7%	/	i	i	22.1%
CCOC(=O)[C@@H]1[C@H]2COc3cc(OC)ccc3[C@@H]2N2C(=O)N(c3ccc(Cl)cc3)C(=O)[C@]12C	-3.7%	i	i	28.2µM*	6.9%
Cc1ccc(C)c(NC(=O)C(NS(=O)(=O)c2ccc3c(c2)CCC(=O)N3)c2ccccc2)c1 (centres undefined)	/	/	i	i	5.8%
O=C(Nc1ccccc1)c1cc2c(=O)c3ccccc3oc2nc1C(F)(F)F	-3.8%	-94.2%*	i	i	4.5%
O=C(/C=C/c1ccccc1[N+](=O)[O-])OCC(=O)c1ccccc1	10.1%	i	i	i	20µM*
SMILES	aSyn yeast inh	Akt phos inh	Abeta rescue	FUS suppressor	TDP-43 yeast inh
Cc1ccc(S(=O)(=O)Nc2ccc(C(=O)N3CCN(c4ccccc4O)CC3)cc2)cc1[N+](=O)[O-]	-0.3%	i	i	12.6µM*	-10.1%
O=S(=O)(NCCc1csc(-c2cccnc2)n1)c1ccc(Cl)s1	-2.2%	i	11.2µM*	i	14.1µM*
COc1ccc(C(=O)NC(=S)NNC(=O)[C@H]2C[C@@H]2c2ccccc2)cc1OC	17.8µM*	i	?	i	27.8%
Cc1nn(-c2ccccc2)c2c1N(CC(=O)N1CCN(c3ccc(Cl)cc3)CC1)C(=O)CS2	/	/	i	i	0.0%
COc1ccc(OC)c(NC(=O)c2nc(S(=O)(=O)Cc3ccc(F)cc3)ncc2Cl)c1	/	/	i	i	3.16µM*
CCOC(=O)c1ccc2[nH]c3c(c2c1)CCCC3	-1.6%	i	i	i	25.1µM*
NCc1nc2cccnc2n1Cc1ccccc1Cl	/	/	i	i	22.6%
COc1cccc(N/C(SC)=C(/C#N)C(=O)NCc2cccs2)c1	-5.1%	i	i	i	14.1µM*
Cc1ccc(-n2nc3c(N4CCCC(C(=O)NCc5ccccc5C)C4)nnc(C)c3c2C)cc1 (centres undefined)	/	/	i	i	10.8%
COc1ccc(O)c(C2=Nc3ccccc3N=C(c3ccccc3)C2)c1	5.9%	i	i	i	-5.7%
Cc1nc2ncnn2c(C)c1CCC(=O)N1CCN(c2ccc(F)cc2)CC1	/	/	i	i	-2.9%
CC(=O)NC(=S)NNC(=O)C(c1ccccc1)c1ccccc1	22.4µM*	i	i	i	17.8µM*
CCC(=O)N1CCc2cc(Br)cc(S(=O)(=O)N3CCN(c4cc(C)ccc4C)CC3)c21	/	/	i	i	?
CCN(CC)c1nc(C#N)nc(N2CCOCC2)n1	4.2%	/	/	/	/
Cc1cc(C)c(S(=O)(=O)N2CCN(C(=O)c3ccc4c(c3)OCO4)CC2)c(C)c1	9.5%	i	i	i	15.8µM*
CCOc1ccccc1C(=O)Nc1ccc2nc(N3CCN(c4ncccn4)CC3)cc(C)c2c1	-14.6%	i	i	i	17.8µM*
O=C(CSc1c[nH]c2ccccc12)N1CCCc2ccccc21	20.2%	i	i	i	22.4µM*
CCC1CCCCN1C(=S)NC(=O)c1cccs1 (centres undefined)	-5.8%	i	i	i	-12.1%
COC(=O)Nc1ccc(OCc2ccccc2)cc1	-24.3%	/	i	i	-5.9%
Cc1c(C(=O)c2ccc3c(c2)OCO3)ccc2c1OCO2	4.9%	i	i	/	17.8µM*
Cc1cc(NC(=O)c2cc(Cl)ccc2Cl)no1	-36.6%	i	i	i	-12.2%
O=C(c1ccc(S(=O)(=O)Cc2cc(F)ccc2F)c([N+](=O)[O-])c1)N1CCOCC1	6.7%	i	i	i	20µM*
CCO[C@H]1OC(C(=O)Nc2ccccc2)=C[C@@H](c2ccc(Br)cc2)[C@@H]1CCCO	19.5%	i	i	?	?
O=C(Nc1ccccc1)c1ccccc1Oc1ccc(C(F)(F)F)cc1[N+](=O)[O-]	18.0%	i	i	i	20µM*
Cc1nc(-c2ccc(F)cc2)sc1CCNC(=O)Cc1ccc(F)cc1	/	/	i	i	?
CCOC(=O)c1ccc(CN(Cc2ccccc2C)S(=O)(=O)c2ccc(F)c(C)c2)cc1	/	/	i	i	9.2%
COc1cccc(NC(=O)c2oc3ccccc3c2NC(=O)Cc2cccc(C)c2)c1	/	/	i	i	-1.8%

Screening data: PubChem BioAssay, National Center for Advancing Translational Sciences (NCATS)
